# Assay results reported in PubChem BioAssay AID651813 (National Center for Advancing Translational Sciences (NCATS), 2012).
# Out of some 2,100 compounds screened, about 1,100 (52%) were called active. Not shown: some 27% with an inconclusive outcome. The set was probably picked from earlier hits. Some of the results follow. Values without a mark were called inactive. Calls come from the whole dose curve; as a rule, active = well fitted inhibition curve with a large enough effect; inconclusive = small, poorly fitted or top-dose-only effect; inactive = no such curve, though single readings can be large or run the other way.
# Biological target: DNA dC->dU-editing enzyme APOBEC-3G (Homo sapiens) (UniProt Q9HC16)
# Assay: qHTS for inhibitors of Vif-A3G interactions: Cherry picks counterscreen;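 note: hits raise yellow fluorescence by blocking Vif-driven A3G-eYFP degradation; nearly all actives have a fitted effect of over 70% in size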;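 for max response: max response given as percent of control signal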
# Details: HeLa A3G-eYFP + Vif (tagged APOBEC3G with the HIV-1 protein that degrades it), eYFP fluorescence, 24 h
# Outline: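 Readout is eYFP fluorescence (488 nm excitation, 500-530 nm emission) measured on Acumen Explorer after 24 h compound exposure, several concentrations, at 37 deg C. Cells: HeLa stably co-expressing Vif and C-terminally eYFP-tagged A3G; MG132 positive control.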
# Potency is the fitted concentration of half-maximal effect.
# Chain of DNA dC->dU-editing enzyme APOBEC-3G (Homo sapiens) (Q9HC16 whole entry, looked up): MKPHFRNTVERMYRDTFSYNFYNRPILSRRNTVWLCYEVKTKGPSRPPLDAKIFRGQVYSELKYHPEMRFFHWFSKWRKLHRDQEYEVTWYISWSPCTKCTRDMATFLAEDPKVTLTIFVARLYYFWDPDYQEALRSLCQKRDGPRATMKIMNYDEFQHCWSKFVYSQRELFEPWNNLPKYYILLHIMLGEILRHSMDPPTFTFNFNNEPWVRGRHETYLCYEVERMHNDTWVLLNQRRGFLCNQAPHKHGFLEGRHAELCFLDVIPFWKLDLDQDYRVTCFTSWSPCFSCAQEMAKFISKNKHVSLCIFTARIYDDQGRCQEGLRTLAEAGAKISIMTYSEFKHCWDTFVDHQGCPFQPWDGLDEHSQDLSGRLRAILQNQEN
SMILES,Potency,max response [%]
COc1ccc(OC)c2sc(NC(=O)CCS(=O)(=O)c3ccccc3)nc12,–,-5.13
Cc1cccc(N2CCN(C(=O)c3cccc(N4CCCC4=O)c3)C(C)C2)c1 (centres undefined),14 µM (active),–
Cc1ccc2nc(/C(C#N)=C/c3ccc(-c4ccc(F)cc4F)o3)[nH]c2c1,1.64 µM (active),–
Cc1cc(C)nc(-n2nc(C)cc2NC(=O)c2ccc(F)cc2F)n1,–,-9.45
CCN(CC(=O)Nc1ccccc1-c1ccccc1)Cc1nc2ccccc2c(=O)[nH]1,12.5 µM (active),–
COc1cc(/C=C(/C#N)c2nc3ccccc3[nH]2)ccc1OCC(=O)Nc1ccccc1C(C)C,13 µM (active),–
CC(=O)Nc1ccc(S(=O)(=O)Nc2nc3ccccc3nc2Nc2ccc3ccccc3c2)cc1,–,-17.6
CC(C)OC(=O)c1c2c(n3ccccc13)C(=O)c1ccccc1C2=O,2.59 µM (active),–
NC(=O)C1CCN(c2nc3ccccc3nc2NS(=O)(=O)c2ccc(Br)cc2)CC1,–,-5.92
Nc1ccccc1C=C1Cc2ccccc2C1=O,7.31 µM (active),–
Cc1ccc(S(=O)(=O)CCSc2nc(C)cc(C(F)(F)F)c2C#N)cc1,17.7 µM (active),–
COc1cc2c(cc1OC)CN(C(=O)/C=C/c1cccs1)CC2,1.25 µM (active),–
N#Cc1cc2ccccc2nc1SCc1ccccn1,23.1 µM (active),–
CC(=O)Nc1cccc(-c2ccnc3c2CC(C)(C(=O)NCc2cccs2)O3)c1 (centres undefined),3.14 µM (active),–
CC[N+](C)(C)c1ccc(/C=C/c2ccncc2)cc1,16.4 µM (active),–
CCCOc1cc(N(CC)CC)ccc1/C=C(/C#N)c1nc2ccc(C)cc2[nH]1,–,37.6
COc1cccc2nccc(/C=C/c3ccc(N(C)C)cc3)c12,18.4 µM (active),–
Cc1coc(NC(=O)CSc2nc(-c3ccncc3)cc(C(F)(F)F)c2C#N)n1,16.4 µM (active),–
C=CCNc1nc2cc(-c3cccc(Cl)c3)sc2c(=O)n1C,14 µM (active),–
COc1cc(C(=O)Nc2ccc3ccccc3c2)cc(OC)c1OC,1.58 µM (active),–
Nc1c(C(=O)Nc2ccc(S(=O)(=O)N3CCCC3)cc2)sc2nc3cc4c(cc3cc12)CCC4,10.3 µM (active),–
O=C(c1ccccc1)C1C(=O)c2ccccc2C1=O,–,-3.97
COc1cc(Cn2c3ccc(NC(=O)CCc4ccccc4)cc3c(=O)n2C)ccc1F,3.53 µM (active),–

SMILES,Potency,max response [%]
Nc1c(C(=O)N/N=C/c2cccnc2)oc2nc(-c3ccccc3)cc(-c3ccco3)c12,8.2 µM (active),–
CCCCN(CCC(=O)O)c1ccc(/C=C/c2ccnc3ccccc23)cc1,18.4 µM (active),–
O=C(Nc1cc(=O)[nH]c(=O)[nH]1)c1cc(Cl)ccc1Cl,3.14 µM (active),–
COc1ccc(OC)c(C2CC(=O)c3c([nH]c(C(=O)OCC4CCCO4)c3C)C2)c1 (centres undefined),5.59 µM (active),–
CC(=O)N/N=C/c1cc(C(C)(C)C)cc(/C=N/NC(C)=O)c1O,20.6 µM (active),–
COc1cccc2sc(Nc3nc(-c4cc5ccccc5oc4=O)cs3)nc12,3.96 µM (active),–
CCOC(=O)CSc1nc2c(c(=O)[nH]1)C(C)(CC)Cc1ccccc1-2 (centres undefined),8.2 µM (active),–
COc1cc(C(=O)OCC(=O)Nc2ccc(N3CCOCC3)cc2)ccc1OCC(C)C,–,8.76
O=C1S/C(=C\c2ccc(N3CCOCC3)o2)C(=O)N1c1ccccc1,1.98 µM (active),–
N#C/C(=C/c1ccc(N2CCOCC2)o1)c1ccc(Cl)cc1,2.31 µM (active),–
CN(C)c1ccc(/C=N/NC(=O)c2cc(-c3ccc4c(c3)OCO4)n[nH]2)cc1,12.5 µM (active),–
CCN(CC)C(=O)Cn1c(C)c(/C=C/c2cc[n+](C)cc2)c2ccccc21,15.8 µM (active),–
Cc1cn2c(N)c(C=C3C=C(Cl)C(=O)C(Cl)=C3)c(=O)nc2s1,–,34.2
COc1cc2c3nnc(-c4ccc(F)cc4)c-3cn(Cc3ccccc3F)c2cc1OC,20.6 µM (active),–
S=C(NCCSCc1ccc(Cl)cc1)Nc1ccccc1,–,-13.3
CC1(C(=O)NCc2ccccc2)Cc2c(-c3ccc(C(N)=O)cc3)ccnc2O1 (centres undefined),6.27 µM (active),–
CC(=O)Nc1ccc(CC(=O)NCCC(c2ccccc2)c2ccccc2)cc1,15.8 µM (active),–
CCOC(=O)C1CCCN(C(=O)c2ccc3nc(-c4cccc(OC)c4)oc3c2)C1 (centres undefined),7.04 µM (active),–
O=C(c1ccc(CS(=O)c2ccccc2Cl)o1)N1CCN(c2ccccc2F)CC1 (centres undefined),2.91 µM (active),–
C/C(=N\Nc1nc(C)cc(-c2ccccc2)n1)c1ccc(F)cc1,–,-5.07
Cc1nc2c3cc(F)ccc3n(Cc3ccccc3F)c2s1,14 µM (active),–
N#Cc1c(C(F)(F)F)cc(-c2ccco2)nc1SCc1ccccn1,16.4 µM (active),–
CCCOc1ccc(NC(=O)CC2C(=O)N(c3ccc(OCC)cc3)C(=S)N2C2CC2)cc1 (centres undefined),–,-18.2

SMILES,Potency,max response [%]
O=C1/C(=C/c2c[nH]c3ccccc23)CCC/C1=C\c1c[nH]c2ccccc12,20.6 µM (active),–
O=C(N/N=C/C=C/c1ccco1)c1ccncc1,–,0.191
CC(=O)n1cc(/C=N/NC(=O)c2sc(C)nc2C)c2ccccc21,17.7 µM (active),–
N#C/C=C/N1CCN(C(=O)c2ccco2)CC1,–,-14.7
COc1ccc(-n2c(O)c(/C=N/NS(=O)(=O)c3cccc([N+](=O)[O-])c3)c3ccccc3c2=O)cc1OC,12.5 µM (active),–
CCOc1ccc(/C=N/NC(=O)c2cc3c(OC)cccc3[nH]2)cc1,–,2.03
C/C(=N\NC(=O)C(C)n1nc(C)c([N+](=O)[O-])c1C)c1ccccc1O (centres undefined),–,3.13
COC(=O)C1=C(C)NC2=C(C(=O)CC(c3cccs3)C2)C1c1ccsc1 (centres undefined),12.5 µM (active),–
O=c1oc2c3c4c(cc2c(C(F)(F)F)c1CCN1CCOCC1)CCCN4CCC3,2.31 µM (active),–
COc1cccc(C2CC(c3ccccc3)=NN2S(=O)(=O)c2ccc(C)cc2)c1OC (centres undefined),18.4 µM (active),–
N#CC1=C(N)Oc2cc(N)ccc2C1c1cccc(F)c1 (centres undefined),4.98 µM (active),–
CCOC(=O)c1cc(-c2ccccc2)sc1NC(=S)Nc1cc(C)ccn1,18.4 µM (active),–
CC(=O)Nc1ccc(-c2ccnc3c2CC(C)(C(=O)NCc2ccco2)O3)cc1 (centres undefined),7.04 µM (active),–
COc1cc(N2CCCC2)c(OC)cc1/C=C1/NC(=S)NC1=O,–,60.5
N#Cc1c(-c2ccccc2)c(-c2ccccc2)nn(CC(=O)NNC(=O)Nc2ccccc2)c1=O,1.98 µM (active),–
COc1ccc(-c2csc(NC(=S)NC(=O)/C=C/c3ccco3)n2)cc1Br,3.14 µM (active),–
CCCc1nc2c(C)cc(Br)cn2c1Cc1ccccc1,–,-5.65
O=C(NCc1cccc(C(F)(F)F)c1)c1cccc2c1C(=O)c1ccc(N3CCC(Cc4ccccc4)CC3)cc1S2(=O)=O,23.1 µM (active),–
COC(=O)c1cc(C(=O)N2CCN(c3ccccc3OC)CC2)cc([N+](=O)[O-])c1,1.12 µM (active),–
O=C1/C(=C\c2ccc(O)cc2)SC(=S)N1Cc1ccccc1,–,39.2
CCN(CC)c1ccc2cc(-c3nc4sc5c(c4c(=O)[nH]3)CCC(C(C)(C)C)C5)c(=O)oc2c1 (centres undefined),–,48
CN(NC(=O)c1ccccc1)c1nc2ccccc2nc1C(F)(F)F,3.53 µM (active),–
Cc1cc(/C=C2\SC(=S)N(Cc3ccco3)C2=O)c(C)n1-c1cccnc1,9.2 µM (active),–

SMILES,Potency,max response [%]
Cc1ccc(C(=O)O)cc1Nc1nc2ccccc2n2nnnc12,–,-28
CC(C)n1c(O)c(N=Nc2ccc(Cl)nn2)c2ccccc21,18.4 µM (active),–
CC1(C)Cc2c(sc3ncnc(NNC(=S)NCc4ccccc4)c23)CO1,12.5 µM (active),–
CC1(C)CCN2CCC(C)(C)c3c(O)ccc1c32,5.59 µM (active),–
CCC(=O)Nc1ccccc1-c1nc2ccccc2n(C(C)C(=O)Nc2ccc(OC)cc2)c1=O (centres undefined),8.2 µM (active),–
CC(=O)c1cccc(-c2ccnc3c2CC(C(=O)NCc2ccc(F)c(F)c2)O3)c1 (centres undefined),2.8 µM (active),–
COc1ccc(NC(=O)COC(=O)c2cc(OC)c(OC)cc2NC(=O)c2ccco2)cc1OC,–,9.25
Cc1ccc(C)c(Cn2c(=O)n(CCCC(=O)NCc3ccco3)c(=O)c3sccc32)c1,14 µM (active),–
CN(C)c1ccc(/C=C/c2nccc3ccccc23)cc1,13 µM (active),–
O=C(Cn1cnc2c(cnn2-c2ccc(F)cc2)c1=O)NCc1ccco1,17.7 µM (active),–
N#CC1=C(N)Oc2cc(N)ccc2C1c1ccccc1F (centres undefined),9.94 µM (active),–
CCCOc1ccc2cc(C(=O)NCc3ccccc3)c(=O)oc2c1,–,-5.24
O=C1c2ccccc2C(=O)c2c(/C=C/N3CCCCC3)ccnc21,23.1 µM (active),–
CN(C)c1ccc(/C=C/c2cc(N(C)C)nc3ccccc23)cc1,6.51 µM (active),–
CCCCCCc1cc2cc(-c3nnc(-c4ccccc4)o3)c(=O)oc2cc1O,1.98 µM (active),–
COc1ccc(N2CC(C(=O)N/N=C/c3ccc(C)cc3)CC2=O)cc1 (centres undefined),7.04 µM (active),–
Cc1ccccc1OCC(=O)NNC(=O)Nc1ccc(Cl)cc1,6.27 µM (active),–
Cc1cccc(NC(=O)/C=C/c2ccc([N+](=O)[O-])s2)c1,14.6 µM (active),–
CN(C)c1ccc(C=C2SC(=S)NC2=O)cc1,9.94 µM (active),–
CC[n+]1c(/C=C/Nc2ccccc2)oc2ccccc21,9.2 µM (active),–
